# In PubChem BioAssay (NCATS):
# Where “and” joins values, the source holds several entries; their conditions need not be identical. Equal entries are not always repeated. Records with an inconclusive call do not appear. A call without a number means that no potency is given here. Calls of active or inactive are those of the source. Unless noted, calls come from the whole dose curve; as a rule, active = well fitted curve in the direction sought with a large enough effect; inconclusive = small, poorly fitted or top-dose-only effect, or another doubt; inactive = no such curve, though single readings can be large; an effect the other way counts as inactive or inconclusive.
# Columns and labels:
# [1] = target: Voltage-gated inwardly rectifying potassium channel KCNH2 (Homo sapiens) (UniProt Q12809); assay: qHTS Assay for Small Molecule Inhibitors of the Human hERG Channel Activity (AID 588834);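 note: lower thallium flux fluorescence means stronger hERG block; nearly all actives have a fitted effect of over 50% in size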; note: potency is the fitted concentration of half-maximal effect
# Voltage-gated inwardly rectifying potassium channel KCNH2 (Homo sapiens), sequence (Q12809 whole entry, looked up): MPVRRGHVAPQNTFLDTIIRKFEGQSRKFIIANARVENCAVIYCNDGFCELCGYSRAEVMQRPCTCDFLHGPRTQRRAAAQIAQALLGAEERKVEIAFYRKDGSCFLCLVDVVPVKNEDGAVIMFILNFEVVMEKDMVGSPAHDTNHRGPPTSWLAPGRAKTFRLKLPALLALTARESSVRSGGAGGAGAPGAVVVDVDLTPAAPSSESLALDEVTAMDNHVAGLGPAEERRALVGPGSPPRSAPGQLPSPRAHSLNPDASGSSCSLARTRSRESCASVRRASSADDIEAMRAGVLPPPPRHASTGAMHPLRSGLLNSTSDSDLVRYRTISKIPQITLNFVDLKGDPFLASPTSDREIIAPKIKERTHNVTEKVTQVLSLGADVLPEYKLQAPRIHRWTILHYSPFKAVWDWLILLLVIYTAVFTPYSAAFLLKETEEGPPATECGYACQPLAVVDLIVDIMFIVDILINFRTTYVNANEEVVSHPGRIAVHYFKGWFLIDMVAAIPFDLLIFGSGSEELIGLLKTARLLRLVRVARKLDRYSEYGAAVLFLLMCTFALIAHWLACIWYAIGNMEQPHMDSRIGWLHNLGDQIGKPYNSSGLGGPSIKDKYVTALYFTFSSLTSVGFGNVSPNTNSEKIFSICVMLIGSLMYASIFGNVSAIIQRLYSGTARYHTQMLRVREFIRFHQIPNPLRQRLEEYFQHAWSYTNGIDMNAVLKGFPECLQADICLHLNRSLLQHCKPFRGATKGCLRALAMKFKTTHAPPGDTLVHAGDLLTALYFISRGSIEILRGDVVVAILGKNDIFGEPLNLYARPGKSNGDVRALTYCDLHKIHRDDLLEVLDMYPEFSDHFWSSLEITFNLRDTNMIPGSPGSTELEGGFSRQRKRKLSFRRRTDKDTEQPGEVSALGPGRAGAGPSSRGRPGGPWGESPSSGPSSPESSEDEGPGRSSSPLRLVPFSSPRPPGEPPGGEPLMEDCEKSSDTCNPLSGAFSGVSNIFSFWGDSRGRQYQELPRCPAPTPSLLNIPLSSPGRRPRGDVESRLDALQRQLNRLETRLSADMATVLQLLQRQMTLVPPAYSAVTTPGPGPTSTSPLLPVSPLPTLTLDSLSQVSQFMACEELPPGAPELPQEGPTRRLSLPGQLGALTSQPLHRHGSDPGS
# How it was run: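 U2OS cells BacMam-transduced with hERG, 2000 cells/well, compound ~10 min at 37 °C before stimulation buffer. FluxOR thallium flux fluorescence read kinetically on FDSS; decrease indicates block; AC50 from Hill fits.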
# [2] = target: Luciferin 4-monooxygenase (Photinus pyralis) (UniProt P08659); assay: Biochemical firefly luciferase enzyme assay for NPC (AID 624030); note: nearly all actives have a fitted effect of over 70% in size; note: potency is the fitted concentration of half-maximal effect
# Luciferin 4-monooxygenase (Photinus pyralis), sequence (P08659 whole entry, looked up): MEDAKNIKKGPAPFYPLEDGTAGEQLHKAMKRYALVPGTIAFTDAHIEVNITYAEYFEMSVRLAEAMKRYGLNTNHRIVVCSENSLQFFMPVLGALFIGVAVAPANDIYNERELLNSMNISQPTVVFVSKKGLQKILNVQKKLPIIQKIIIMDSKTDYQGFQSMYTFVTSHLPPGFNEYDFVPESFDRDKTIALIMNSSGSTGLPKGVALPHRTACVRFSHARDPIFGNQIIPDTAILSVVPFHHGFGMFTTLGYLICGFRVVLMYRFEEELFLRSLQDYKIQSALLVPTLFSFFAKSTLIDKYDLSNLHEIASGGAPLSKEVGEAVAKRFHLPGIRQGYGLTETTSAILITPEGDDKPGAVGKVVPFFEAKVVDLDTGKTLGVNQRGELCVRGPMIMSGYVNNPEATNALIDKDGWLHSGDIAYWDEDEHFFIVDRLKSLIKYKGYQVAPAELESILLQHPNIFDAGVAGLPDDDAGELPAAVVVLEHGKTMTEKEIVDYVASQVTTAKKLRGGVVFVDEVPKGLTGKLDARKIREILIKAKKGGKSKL
# How it was run: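 Counter-screen for direct inhibition of the luciferase enzyme by approved-drug library compounds, run at 10 nM enzyme in 50 mM Tris acetate (final). Luminescence was read within 5 min of enzyme-buffer addition and normalized to PTC124 versus DMSO (0%).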
# [3] = S16 Schwann cell viability assay (CellTiter-Glo assay) (AID 624031); note: nearly all actives have a fitted effect of over 70% in size; note: potency is the fitted concentration of half-maximal effect
# How it was run: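 Untransfected S16 rat Schwann cells; compound 24 h, 37 °C/5% CO2; CellTiter-Glo ATP luminescence. % activity vs no-cell wells and DMSO controls (0%); concentration-effect curves classed by r2, response magnitude, activity.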
# [4] = S16 Schwann cell PMP22 intronic element firefly luciferase assay (AID 624032); note: nearly all actives have a fitted effect of over 30% in size; note: potency is the fitted concentration of half-maximal effect
# How it was run: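 Rat S16 Schwann cells stably carrying a PMP22 intronic element-driven Fluc reporter were seeded overnight, then exposed to compounds for 24 h at 37 °C. Luminescence was normalized to PTC124 (positive control) and DMSO (0% activity).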
# [5] = target: Glutaminase kidney isoform, mitochondrial (Homo sapiens) (UniProt O94925); assay: qHTS for Inhibitors of Glutaminase (GLS): LOPAC Validation (AID 624146);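 note: glutamate product detected by oxidase and peroxidase coupled Amplex red fluorescence gain; series mostly up to about 46 µM; nearly all actives have a fitted effect of over 60% in size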
# Glutaminase kidney isoform, mitochondrial (Homo sapiens), sequence (O94925 whole entry, looked up, canonical isoform): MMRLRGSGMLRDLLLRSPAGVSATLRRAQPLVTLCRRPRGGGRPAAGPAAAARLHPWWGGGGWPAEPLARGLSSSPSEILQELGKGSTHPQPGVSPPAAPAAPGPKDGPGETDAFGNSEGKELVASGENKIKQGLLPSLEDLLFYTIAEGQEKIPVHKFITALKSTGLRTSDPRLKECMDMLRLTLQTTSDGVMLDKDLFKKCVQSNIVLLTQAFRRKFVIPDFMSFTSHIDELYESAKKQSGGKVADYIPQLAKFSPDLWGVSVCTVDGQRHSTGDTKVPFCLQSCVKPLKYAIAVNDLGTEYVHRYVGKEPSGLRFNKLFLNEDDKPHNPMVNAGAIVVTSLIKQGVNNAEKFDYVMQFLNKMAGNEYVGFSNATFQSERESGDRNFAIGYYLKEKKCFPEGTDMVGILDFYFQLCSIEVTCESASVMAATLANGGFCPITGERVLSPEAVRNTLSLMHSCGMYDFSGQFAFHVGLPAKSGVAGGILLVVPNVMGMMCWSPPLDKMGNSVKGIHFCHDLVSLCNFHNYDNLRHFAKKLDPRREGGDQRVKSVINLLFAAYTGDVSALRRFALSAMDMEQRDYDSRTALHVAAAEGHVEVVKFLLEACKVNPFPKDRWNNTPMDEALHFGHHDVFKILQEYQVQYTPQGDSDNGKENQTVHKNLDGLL
# How it was run: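 Glutamate formation by hKGA was monitored fluorometrically using coupled glutamate oxidase, HRP and Amplex Red. Substrate was added as 1 mM L-glutamine solution; incubation was 30 min at RT after an initial read.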
# [6] = target: Glucagon-like peptide 1 receptor (Homo sapiens) (UniProt P43220); assay: qHTS of GLP-1 Receptor Agonists: LOPAC Validation (AID 624148);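 note: higher luminescence signal means agonism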
# Glucagon-like peptide 1 receptor (Homo sapiens), sequence (P43220 whole entry, looked up): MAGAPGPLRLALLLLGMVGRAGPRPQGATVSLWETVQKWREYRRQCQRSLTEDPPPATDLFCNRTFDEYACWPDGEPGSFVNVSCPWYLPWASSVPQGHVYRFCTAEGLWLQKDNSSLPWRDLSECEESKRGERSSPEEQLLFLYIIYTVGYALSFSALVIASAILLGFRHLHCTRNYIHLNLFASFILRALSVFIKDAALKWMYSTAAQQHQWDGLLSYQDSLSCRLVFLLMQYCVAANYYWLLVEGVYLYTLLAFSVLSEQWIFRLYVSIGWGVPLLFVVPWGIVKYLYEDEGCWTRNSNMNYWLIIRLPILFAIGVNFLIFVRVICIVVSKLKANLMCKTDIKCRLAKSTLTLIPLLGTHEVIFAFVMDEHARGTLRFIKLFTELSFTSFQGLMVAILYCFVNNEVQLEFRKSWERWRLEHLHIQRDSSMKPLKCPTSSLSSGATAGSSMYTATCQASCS
# How it was run: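 HEK293 cells stably co-expressing a cAMP-responsive luciferase reporter and a hypersensitive GLP-1R were plated 12 h at 37 °C and exposed to compounds for 4-6 hr at 37 °C, 5% CO2. Luminescence was read 12 min after adding detection reagent.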
# [7] = qHTS of Nrf2 Activators: LOPAC Validation (AID 624149)
# How it was run: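 AREc32 cells carrying an ARE-driven firefly luciferase were grown overnight in OPTI-MEM with 5% FBS, then exposed to compounds for 24 hr at 37 deg C. Luciferase signal was read after 30 min with Steady-Glo at RT.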
# [8] = HTS Assay for Allosteric Antagonists of the Human D2 Dopamine Receptor: Hit Validation in HTRF (AID 624455);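 note: stable D1 dopamine receptor cell line scored for blocking the D1 response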
# How it was run: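 Hits were examined in an HTRF assay using cells stably expressing the D1 dopamine receptor, scoring inhibition of the D1-mediated response. The preceding primary screen tracked calcium flux after an EC80 dopamine addition in force-coupled, inducible Hek293 Trex D2 cells.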
# [9] = S16 Schwann cell PMP22 intronic element beta-lactamase assay (AID 624044; calls by dose curve; note: nearly all actives have a fitted effect of over 15% in size; note: potency is the fitted concentration of half-maximal effect)
# How it was run: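 Rat S16 Schwann cells with beta-Lac driven by a PMP22 intronic element, compound-treated 24 h at 37 °C. LiveBLAzer FRET B/G read: 460 nm normalized to potassium clavulanate vs DMSO; 535 nm FRET as viability; concentration-effect curves classified.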
# [10] = Cytotoxicity counterscreen for NFkB agonists and antagonists (AID 624476);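 note: potency is the fitted concentration of half-maximal effect; cells exposed to compound for 48 hours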
smiles,measurement,setting,value
NC(=O)N1c2ccccc2CC(=O)c2ccccc21,Potency,[1],inactive
same,Potency,[2],inactive
same,Potency,[3],inactive
COc1cnc(NS(=O)(=O)c2ccc(N)cc2)nc1,Potency,[1],inactive
same,Potency,[2],inactive
same,Potency,[3],inactive
same,Potency,[4],inactive
COc1c(N2CCNC(C)C2)c(F)cc2c(=O)c(C(=O)O)cn(C3CC3)c12 (stereo unspecified),Potency,[1],inactive
same,Potency,[2],inactive
same,Potency,[3],inactive
same,Potency,[4],inactive
Nc1nc(F)nc2c1ncn2[C@@H]1O[C@H](CO)[C@@H](O)[C@@H]1O,Potency,[1],inactive
N[C@@H](C(=O)N[C@@H]1C(=O)N2C(C(=O)O)=C(Cl)CS[C@H]12)c1ccccc1,Potency,[1],inactive
same,Potency,[2],inactive
same,Potency,[3],inactive
O=c1oc2c(O)c(O)cc3c(=O)oc4c(O)c(O)cc1c4c23,Potency,[1],inactive
same,Potency,[2],36.1 µM (active)
same,Potency,[3],inactive
CC(=O)[C@H]1CC[C@H]2[C@@H]3CC=C4C[C@@H](O)CC[C@]4(C)[C@H]3CC[C@]12C,Potency,[1],inactive
CN(Cc1cc(Br)cc(Br)c1N)C1CCCCC1,Potency,[1],3.16 µM (active)
same,Potency,[2],inactive
Cc1onc(-c2ccccc2Cl)c1C(=O)N[C@@H]1C(=O)N2[C@@H]1SC(C)(C)[C@@H]2C(=O)O,Potency,[1],inactive
CCN1CCCC1CNC(=O)c1cc(S(N)(=O)=O)ccc1OC (stereo unspecified),Potency,[1],10 µM (active)
same,outcome,[5],inactive
same,outcome,[6],inactive
same,outcome,[7],inactive
same,Potency,[8],inactive
Oc1c(Cl)cc(Cl)c2cccnc12,Potency,[1],inactive
same,Potency,[2],inactive
same,Potency,[9],28.2 µM (active)
C[C@@H](NCCCc1cccc(C(F)(F)F)c1)c1cccc2ccccc12,Potency,[1],11.2 µM (active)
same,Potency,[2],inactive
same,Potency,[3],12.8 µM (active)
same,Potency,[9],inactive
O=NN(CCCl)C(=O)NC1CCCCC1,Potency,[1],inactive
same,Potency,[3],inactive
same,Potency,[9],inactive
CCn1cc(C(=O)O)c(=O)c2cc(F)c(N3CCNCC3)nc21,Potency,[1],inactive
same,Potency,[3],inactive
CC(C)(Sc1cc(C(C)(C)C)c(O)c(C(C)(C)C)c1)Sc1cc(C(C)(C)C)c(O)c(C(C)(C)C)c1,Potency,[1],inactive
same,Potency,[3],inactive
same,Potency,[4],inactive
COc1ncnc(NS(=O)(=O)c2ccc(N)cc2)c1OC,Potency,[1],inactive
same,Potency,[3],inactive
same,Potency,[4],inactive
CC[C@H](NC(C)C)[C@H](O)c1ccc(O)c2[nH]c(=O)ccc12,Potency,[1],inactive
same,Potency,[2],inactive
same,Potency,[3],inactive
same,Potency,[9],inactive
CC(N)C12CC3CC(CC(C3)C1)C2 (stereo unspecified),Potency,[1],inactive
same,Potency,[3],inactive
same,Potency,[4],inactive
CNS(=O)(=O)Cc1ccc2[nH]cc(CCN(C)C)c2c1,Potency,[1],inactive
same,Potency,[3],inactive
same,Potency,[4],inactive
Cc1oc(=O)oc1CN1CCN(c2cc3c(cc2F)c(=O)c(C(=O)O)c2n3C(C)S2)CC1 (stereo unspecified),Potency,[1],inactive
same,Potency,[3],inactive
same,Potency,[4],inactive
COc1nc(N)nc2c1ncn2[C@@H]1O[C@H](CO)[C@@H](O)[C@@H]1O,Potency,[1],inactive
same,Potency,[3],inactive
same,Potency,[4],2.03 µM (active)
CCCc1nc(C)c2c(=O)[nH]c(-c3cc(S(=O)(=O)N4CCN(CC)CC4)ccc3OCC)nn12,Potency,[1],inactive
same,Potency,[4],inactive
NC(=O)c1cccc(N)c1,Potency,[1],inactive
same,outcome,[5],inactive
same,outcome,[6],inactive
same,outcome,[7],inactive
same,Potency,[8],inactive
CCCN[C@H]1CCc2nc(N)sc2C1,Potency,[1],inactive
same,Potency,[3],inactive
Nc1ccc(S(=O)(=O)Nc2ccccn2)cc1,Potency,[1],inactive
same,Potency,[2],inactive
same,Potency,[3],inactive
same,Potency,[4],inactive
same,Potency,[9],inactive
CCC(C)(C)c1ccc(CC(C)CN2C[C@@H](C)O[C@@H](C)C2)cc1 (stereo partly specified),Potency,[1],12.6 µM (active)
same,Potency,[2],inactive
same,Potency,[3],inactive
same,Potency,[9],inactive
O=C(O)C1CCCN(CCC=C(c2ccccc2)c2ccccc2)C1 (stereo unspecified),Potency,[1],11.2 µM (active)
same,outcome,[5],inactive
same,outcome,[6],inactive
same,outcome,[7],inactive
same,Potency,[8],inactive
Clc1ccccc1CN1CCc2sccc2C1,Potency,[1],14.1 µM (active)
same,Potency,[3],inactive
same,Potency,[4],inactive
Cn1nnc2c(C(N)=O)ncn2c1=O,Potency,[1],inactive
same,Potency,[3],inactive
CC(C)OC(=O)C(C(=O)OC(C)C)=C1SC=CS1,Potency,[1],inactive
same,Potency,[2],inactive
same,Potency,[3],inactive
same,Potency,[4],inactive
same,Potency,[9],inactive
COc1cc2ncnc(Nc3cccc(Cl)c3)c2cc1OC,Potency,[1],inactive
same,outcome,[5],inactive
same,outcome,[6],inactive
same,outcome,[7],inactive
same,Potency,[8],inactive
OCc1ccc(-c2nn(Cc3ccccc3)c3ccccc23)o1,Potency,[1],inactive
same,outcome,[5],inactive
same,outcome,[6],inactive
same,outcome,[7],inactive
same,Potency,[8],inactive
CCN(C)C(=O)Oc1cccc([C@H](C)N(C)C)c1,Potency,[1],inactive
same,Potency,[3],inactive
CCOC(=O)[C@H](CCc1ccccc1)N[C@H]1CS[C@H](c2cccs2)CN(CC(=O)O)C1=O,Potency,[1],inactive
same,Potency,[3],inactive
same,Potency,[9],inactive
CC(C)(C#N)c1cc(Cn2cncn2)cc(C(C)(C)C#N)c1,Potency,[1],inactive
same,Potency,[3],inactive
CC(C)Cn1cnc2c(N)nc3ccccc3c21,Potency,[1],inactive
same,Potency,[3],inactive
CN(CCOc1ccc(CC2SC(=O)NC2=O)cc1)c1ccccn1 (stereo unspecified),Potency,[1],inactive
same,Potency,[3],inactive
same,Potency,[4],inactive
same,Potency,[9],inactive
CCCCS(=N)(=O)CCC(N)C(=O)O (stereo unspecified),Potency,[1],inactive
same,outcome,[5],inactive
same,outcome,[6],inactive
same,outcome,[7],inactive
same,Potency,[8],inactive
O=C(O)c1cccnc1,Potency,[1],inactive
same,Potency,[3],inactive
CNC(=O)c1cc(Oc2ccc(NC(=O)Nc3ccc(Cl)c(C(F)(F)F)c3)cc2)ccn1,Potency,[1],7.08 µM (active)
same,Potency,[2],inactive
same,Potency,[4],12.8 µM (active)
same,Potency,[9],15.8 µM (active)
same,Potency,[10],18.7 µM (active)
COc1cccc(N(C)C(=S)Oc2ccc3c(c2)CCCC3)n1,Potency,[1],3.16 µM (active)
same,Potency,[9],inactive
O=S(=O)(O)CCS,Potency,[1],inactive
same,Potency,[2],inactive
same,Potency,[3],inactive
same,Potency,[9],inactive
Cc1cccc(Nc2ccncc2S(=O)(=O)NC(=O)NC(C)C)c1,Potency,[3],inactive
CNCC[C@H](Oc1cccc2ccccc12)c1cccs1,Potency,[3],16.1 µM (active)
same,Potency,[9],inactive
NC(=O)c1ccc2[nH]ccc2c1,outcome,[5],inactive
same,outcome,[6],inactive
same,outcome,[7],inactive
same,Potency,[8],inactive
CCCc1cc(C(N)=S)ccn1,Potency,[2],inactive
same,Potency,[3],inactive
same,Potency,[4],inactive
Cc1nnc(C(=O)NC(C)(C)c2nc(C(=O)NCc3ccc(F)cc3)c(O)c(=O)n2C)o1,Potency,[2],inactive
CC(C)OC(=O)OCOP(=O)(CO[C@H](C)Cn1cnc2c(N)ncnc21)OCOC(=O)OC(C)C,Potency,[2],inactive
CCOc1cc(N)c(Cl)cc1C(=O)NCC1CN(Cc2ccc(F)cc2)CCO1 (stereo unspecified),Potency,[3],inactive
same,Potency,[9],inactive
O=C(O)c1cn(C2CC2)c2cc(N3CCNCC3)c(F)cc2c1=O,Potency,[3],inactive
CNC1CCCN(c2c(F)cc3c(=O)c(C(=O)O)cn(C4CC4)c3c2OC)C1 (stereo unspecified),Potency,[2],inactive
same,Potency,[3],inactive
same,Potency,[9],inactive
COc1cc(NCc2ccc3nc(N)nc(N)c3c2C)cc(OC)c1OC,Potency,[3],28.7 µM (active)
CCN(CC)CC#CCOC(=O)C(O)(c1ccccc1)C1CCCCC1 (stereo unspecified),outcome,[6],inactive
same,outcome,[7],inactive
same,Potency,[8],inactive
CCn1cc(C(=O)O)c(=O)c2cc(F)c(N3CCN(C)CC3)cc21,Potency,[2],inactive
same,Potency,[3],inactive
same,Potency,[4],inactive
same,Potency,[9],inactive
CN1CCCC(n2nc(Cc3ccc(Cl)cc3)c3ccccc3c2=O)CC1 (stereo unspecified),Potency,[9],inactive
Cc1ccc(S(=O)(=O)N[C@@H](Cc2ccccc2)C(=O)CCl)cc1,outcome,[5],inactive
same,outcome,[6],inactive
same,outcome,[7],inactive
same,Potency,[8],inactive
CC1CC2C3CCC4=CC(=O)C=C[C@]4(C)[C@@]3(F)[C@@H](O)C[C@]2(C)[C@@]1(O)C(=O)CO (stereo partly specified),outcome,[5],inactive
same,outcome,[6],inactive
same,outcome,[7],inactive
same,Potency,[8],inactive
COC(=O)Nc1nc2ccc(S(=O)c3ccccc3)cc2[nH]1 (stereo unspecified),Potency,[2],inactive
COc1cc2c(Nc3ccc(Br)cc3F)ncnc2cc1OCC1CCN(C)CC1,Potency,[2],inactive
same,Potency,[3],20.3 µM (active)
same,Potency,[10],26.4 µM (active)
